Results reported in PubChem BioAssay AID1053197 (The Scripps Research Institute Molecular Screening Center, 2014).
Several values for one entry are separate records, joined by “and”; a condition that tells them apart may be missing. Equal entries are not always repeated. About 2,600 (0.7%) of roughly 370,000 compounds were called active. The sample as a whole holds a higher share of actives than the screen did. Values without a mark were called inactive.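 The calls were made as follows: active = inhibition above a cutoff: mean of compounds within the control limits plus 3 SD of those (cut at about 17% in these data); inactive = the rest.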

The molecules below were run against Sialate O-acetylesterase (Homo sapiens) (UniProt Q9HAT2) (assay: human SIAE inhibitors, primary screen, biochemical, fluorescence polarization, FP-Rh probe, 1536-well HTS (AID 1053197;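 also: 0% = plate median of compound wells and 100% = probe without SIAE protein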)). Settings: SIAE FP-Rh probe binding, at 9.66 µM, hits give high values.
Chain of Sialate O-acetylesterase (Homo sapiens) (Q9HAT2 whole entry, looked up): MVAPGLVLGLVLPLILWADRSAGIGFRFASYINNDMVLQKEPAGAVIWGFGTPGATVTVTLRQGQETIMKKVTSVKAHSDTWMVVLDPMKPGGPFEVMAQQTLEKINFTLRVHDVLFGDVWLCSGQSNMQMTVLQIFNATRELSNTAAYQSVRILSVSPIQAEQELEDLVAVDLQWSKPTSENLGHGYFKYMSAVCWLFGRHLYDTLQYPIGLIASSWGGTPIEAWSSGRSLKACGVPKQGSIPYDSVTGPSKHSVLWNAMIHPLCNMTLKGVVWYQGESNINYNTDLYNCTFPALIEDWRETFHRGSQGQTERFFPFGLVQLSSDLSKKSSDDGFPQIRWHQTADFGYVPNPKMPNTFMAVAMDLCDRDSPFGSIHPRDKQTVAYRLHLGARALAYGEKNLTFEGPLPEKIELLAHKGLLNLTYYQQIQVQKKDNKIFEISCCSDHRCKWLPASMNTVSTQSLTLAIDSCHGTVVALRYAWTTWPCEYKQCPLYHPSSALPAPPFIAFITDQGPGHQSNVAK

Row | SMILES | inhibition
1 | Cc1cc(C(=O)OCC(=O)Nc2c(F)cccc2F)c(C)n1C1CC1 | -0.24%
2 | Cc1ccnc(-n2c(C)cc(/C=C3\C(=O)NC(=S)N(C)C3=O)c2C)c1 | 0.93%
3 | COC(=O)C1=C(c2ccc(F)cc2OCc2ccccc2)C[C@@H]2CC[C@H]1N2C(=O)NCc1ccc2[nH]ccc2c1 | -4.35%
4 | Cc1cccc(-n2c(O)c(/C=N/N3CCOCC3)c(=O)[nH]c2=S)c1 | 1.16%
5 | Cc1cc(C=C2C(=O)NC(=O)NC2=O)c(C)n1-c1ccncc1 | 17.8% (active)
6 | CC(C)c1ccc(-n2c(O)c(/C=N/N3CCOCC3)c(=O)[nH]c2=S)cc1 | 24.9% (active)
7 | Nc1ccc(C(=O)N/N=C2/CN3CCC2CC3)cc1 | 21.4% (active)
8 | COC(=O)COc1cc(C)cc2oc(=O)c3c(c12)CCCC3 | -2.75%
9 | c1cc2c(c(NC3=NCCCS3)c1)CCCC2 | 2.24%
10 | CO[C@H]([C@H](C)/C=C/N(C)C=O)[C@@H](C)C(=O)CC[C@H](C)[C@H](O)[C@H](C)[C@H]1OC(=O)/C=C/C(C)=C/[C@H](O)[C@H](OC)C[C@@H]2C=CC[C@@H](C[C@H](OC)[C@@]3(CO3)[C@@H](OC)C[C@@H](OC)[C@@H]1C)O2 | 9.94%
11 | CCOC(=O)C1(CCc2ccccc2)CCN(Cc2ccco2)CC1 | 2.93%
12 | CCN(CC)C(=O)c1ccc(NC(=O)c2sccc2-c2ccccc2)cc1 | -4.91%
13 | O=c1[nH]c(=S)n(C2CC2)c(O)c1/C=N/N1CCOCC1 | -9.2%
14 | CN(C)C(=O)Oc1cc(OC(=O)N(C)C)cc(C(O)CNC(C)(C)C)c1 (stereo not given) | -1.59% and 2.18%
15 | O=S(=O)(c1ccccc1)N1CCC2CCNC2C1 (stereo not given) | -2.28%
